VACV Venus inh = vaccinia inhibition (Venus reporter) | Vaccinia virus Venus reporter expression, fluorescence | Potency, µM (top dose mostly 36.5 µM), without a hit: at the highest dose activity change, negative = inhibition, actives largely listed as inhibitors | 330,000 tested, 0.46% active | AID 720580; calls by dose curve; tested in A549 cells; also: potency is read from the fitted curve at half-maximal effect; nearly all actives have a fitted effect of over 30% in size
HCMV inh = blocks human cytomegalovirus replication | HFF cells, HCMV-luciferase reporter, 72 h; active compounds read low | 410,000 tested, 4.5% active | activity change, negative = inhibition, % at 57.5 µM; in the data active = activity change below about -60%; inconclusive = no clear call, values can overlap the other calls; inactive = above about -39%
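Luciferase read-out from HCMV-luciferase-infected HFFs (MOI 1 PFU/cell) 72 h post infection at 37C; compounds added after 16 h cell attachment; activity normalized between buffer-only basal and Salinomycin (10uM) inhibitor controls.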
FMDV inh = antivirals against foot and mouth disease virus. Potency, µM (series often up to 57.9 µM), for inactives: at the highest dose activity change, negative = inhibition, usual class: inhibitors. FMDV antiviral cell-based qHTS. 410,000 tested, 1.2% active; calls by dose curve; tested in HEK293T cells; also: read-out not given here; potency is read from the fitted curve at half-maximal effect; nearly all actives have a fitted effect of over 45% in size
Marburg entry inh = Marburg virus entry inhibition; Potency, µM (titrated, usually from 37.8 µM), for the others: top-dose activity change, negative = inhibition, most hits filed as inhibitors; AID 540276; Marburg virus pseudotyped entry inhibition, cell reporter; 300,000 tested, 1.8% active; calls by dose curve; tested in HEK293 cells; also: potency is read from the fitted curve at half-maximal effect
Lassa entry inh = blocks Lassa virus binding to or entry into cells; Lassa virus pseudotype entry inhibition, cell reporter; Potency, µM (titrated, usually from 37.9 µM), inactives show at the top dose activity change, negative = inhibition, actives largely listed as inhibitors; 300,000 tested, 1.2% active; calls by dose curve; tested in HEK293 cells; also: potency is read from the fitted curve at half-maximal effect; nearly all actives have a fitted effect of over 50% in size
VACV mCherry inh = inhibitors of vaccinia virus infection (mCherry reporter signal); Vaccinia virus mCherry reporter infection, fluorescence; Potency, µM (titrated, usually from 36.5 µM), inactives show at the top dose activity change, negative = inhibition, usual class: inhibitors; AID 720579; 310,000 tested, 0.63% active; calls by dose curve; tested in A549 cells; also: potency is read from the fitted curve at half-maximal effect; nearly all actives have a fitted effect of over 35% in size
Numbers without * were called inactive; i = inactive; ? = inconclusive; nt = no result given; ! = a repeat was not active; [ ] = another dose, or the depositor's remark. A selection: hits, their analogues and other compounds. The true share with any hit is near 6.5%. % is scaled to controls: 0 for no effect and ±100 for the full control effect.

SMILES | VACV Venus inh | HCMV inh | FMDV inh | Marburg entry inh | Lassa entry inh | VACV mCherry inh
CCOC(=S)SCC(=O)Nc1nc(-c2ccc(Br)cc2)cs1 | ? | -100* | ? | ? | 8.9µM* | ?
CN1C(=O)C(=Cc2cn(CC(=O)N3CCCC3)c3ccccc23)C(=O)N(C)C1=O | 11% | -5 | 23% | 1%[46.1 µM] | 1%[46.1 µM] | -9%
COc1ccc(O)c(CN2CCCN(c3nc(C)c4cc(C)c(C)cc4n3)CC2)c1 | -8% | nt | 5% | nt | nt | -1%
COc1ccc(CCNC(=O)C(=O)NCC2OCCN2S(=O)(=O)c2ccccc2)cc1OC (centres undefined) | -19% | -27 | -21% | nt | nt | -14%
O=C(/C=C/c1ccccc1O)c1ccco1 | 13µM* | -17 | ? | -25% | ? | ?
Cc1cccc(N2CCN(S(=O)(=O)c3cc(-c4cc(C)no4)ccc3C)CC2C)c1 (centres undefined) | nt | ? | 0% | nt | nt | nt
CN(C)c1ccc(/C=C/C(=O)c2ccccc2O)cc1 | nt | 19 | -24% | ? | 22% | nt
Cc1cccnc1Nc1nc(-c2ccccn2)cs1 | 3.2µM* | -106* | -43% | ? | 7.1µM* | 2.5µM*
Cc1ccccc1C(=O)Oc1cccc(Nc2ncnc3ccccc23)c1 | ? | 128 | 16µM* | 11µM* | 10µM* | ?
COc1ccc(-c2noc(N3CCC(C(=O)N4CCN(c5cccc(C)c5C)CC4)CC3)n2)cc1 | -22%[7.34 µM] | -29 | -30% | nt | 13%[46.1 µM] | -12%[7.34 µM]
Cn1nnnc1Sc1ncnc2scc(-c3ccc([N+](=O)[O-])cc3)c12 | nt | -100* | 11µM* | nt | nt | nt
O=C(O)CSc1nc2c(c(C(F)(F)F)n1)CCCC2 | -3% | -96*! | -8% | 6%[46.1 µM] | -13% | 16%
COc1cccc(CN(C(=O)c2cccs2)C2CCS(=O)(=O)C2)c1 (centres undefined) | -18% | -13 | 8% | 3%[46.1 µM] | -3%[46.1 µM] | -8%
CC(C)n1[nH]c2ccccc2c1=O | 7% | 6 | -16% | nt | nt | 10%
COc1ccccc1N(CC(=O)Nc1cc(C)on1)S(=O)(=O)c1ccc(Cl)cc1 | -21% | -69* | -12% | ? | ? | nt
c1ccc2oc(-c3csc(N4CCOCC4)n3)cc2c1 | -19% | -11 | -59% | 7.9µM* | ? | -10%
C[C@H]1C[C@@H](C)O[C@@]2(C1)C(=O)N(Cc1ccccc1C(F)(F)F)c1ccccc12 | nt | nt | nt | -15%[14.2 µM] | nt | nt
CC(SC1=NS(=O)(=O)c2ccccc21)C(=O)O (centres undefined) | -16% | nt | nt | nt | nt | -11%
CCOC(=O)N1CCN(Cc2nc(N)nc(Nc3ccc(Oc4ccccc4)cc3)n2)CC1 | ? | -11 | 32µM* | ? | ? | nt
Cc1cc(S(=O)(=O)NCC(c2ccc3c(c2)OCO3)N2CCOCC2)ccc1F (centres undefined) | nt | -64* | 6% | nt | nt | nt
O=C1NC(=O)N(Cc2ccccc2Cl)C(=O)/C1=C/c1cccs1 | ? | -97* | 22µM* | nt | nt | -15%
CC(C)=CCc1c(O)cc2oc3c(CC=C(C)C)c(O)c(O)c(CC=C(C)C)c3c(=O)c2c1O | ? | -101* | 22µM* | nt | nt | ?
CC(C)C(=O)N1CCN(c2ccccc2NC(=O)c2ccc(Br)o2)CC1 | -14% | 13 | ? | ? | -18%[46.1 µM] | i
CCOC(=O)Cc1csc(NC(=S)NC(=O)c2ccc(F)cc2)n1 | -4% | -62* | -20% | 16% | -13% | -5%
CCOC(=O)c1cnc2ccccc2c1Nc1ccc(N2CCOCC2)cc1 | -13% | 14 | -14% | -3%[46.1 µM] | -6%[46.1 µM] | -10%
SMILES | VACV Venus inh | HCMV inh | FMDV inh | Marburg entry inh | Lassa entry inh | VACV mCherry inh
CCCC1=Nc2cc(C(=O)NCCCOCC)ccc2Sc2ccccc21 | ? | -82* | -14% | 1.6µM* | -41% | -26%
CCCNC(=O)C1(C)CCCN(Cc2cccc(C#N)c2)C1 (centres undefined) | 13% | ? | 0% | nt | nt | i
CCOC(=O)N(C)[C@H]1C[C@H]2c3cc(-c4ccccc4C)ccc3CCN2C[C@H]1[C@H](C)O | nt | -89* | nt | nt | nt | nt
Cc1oc(-c2ccccc2NC(=O)C2CCC2)nc1CNC(=O)c1cccc(C(F)(F)F)c1 | -5% | nt | 9% | nt | nt | -5%
O=C(c1cc(-c2ccc(Br)cc2)n[nH]1)N1CCN(S(=O)(=O)c2ccc(Cl)s2)CC1 | -29% | ? | -19% | nt | 21%[46.1 µM] | ?
O=c1oc(C2(O)CCCCC2)cc2ccccc12 | -13% | -24 | -13% | nt | nt | 5%
Cc1ccc(C(C#N)c2ccc(C(=O)c3ccc(F)cc3)cc2)cc1 (centres undefined) | ? | -78* | -22% | ? | 10µM* | -15%[1.46 µM]
CCOC(=O)c1c(C)[nH]c(C)c1C(=O)COC(=O)c1sccc1C | -13% | -5 | -2% | 5% | 3% | -25%
COc1ccc(NC(=O)CSc2c3c(nc4cc(Cl)ccc24)CCCC3)cc1OC | -14% | 55 | ? | ? | ? | -7%
CCOc1ccc(NC(=O)CN(C)C(=O)c2c(C)nn(-c3ccc(F)cc3)c2Cl)cc1OCC | -19% | -16 | -29% | -8% | -23% | -26%
Cc1c(C(=O)N2CCN(Cc3ccc4c(c3)OCO4)CC2)sc2ncnc(N3CCN(c4ccccc4)CC3)c12 | nt | -86* | 2.5µM* | nt | nt | nt
Cc1cccc(C(=O)NC(C)C(c2cccs2)N2CCOCC2)c1 (centres undefined) | -6% | 0 | -17% | ? | 16%[46.1 µM] | i
CCN(C(=O)COC(=O)CNC(=O)C12CC3CC(CC(C3)C1)C2)C1CCS(=O)(=O)C1 (centres undefined) | -7% | -102* | 0% | 15% | 5% | i
COC(=O)[C@H](Cc1ccc(C#Cc2ccccc2)cc1)NC(=O)C[C@H]1CCCN(C(=N)N)C1 | nt | nt | -17% | nt | nt | nt
CCC1CCCCN1C(=O)CSc1nc2c([nH]c3ccccc32)c(=O)n1-c1cccc(OC)c1 (centres undefined) | -28% | -91* | -12% | nt | ? | ?
COc1ccc(CC2=CC(=O)c3ccccc3C2=O)cc1 | nt | -97* | ? | nt | nt | nt
CCCCCCN1CCN(C2CN(Cc3ccc(C)cc3)S(=O)(=O)C2)CC1 (centres undefined) | -4% | -7 | -22% | nt | 6.3µM* | 4%
Cc1ccc2nc3c(cc2c1)CN(Cc1ccco1)C(=NCC1CCCO1)S3 (centres undefined) | -14% | -70* | -11% | -12%[46.1 µM] | ? | -4%
O=c1c(Br)c(Br)cnn1-c1ccccc1 | ? | -97* | 14µM* | ? | ? | ?
CC1(C(=O)NS(=O)(=O)c2cccs2)CCN1C(=O)CC1CCCCC1 (centres undefined) | -5% | 8 | -22% | nt | nt | -2%
CN(C)CCC=C1c2ccccc2CCc2ccccc21 | -16% | ? | ? | 12µM*! | 9.2µM* | ?
Cc1cc(NC(=O)COc2ccc(N(C)S(=O)(=O)c3ccccc3)cc2)no1 | -2% | 8 | -21% | 3% | -6% | -7%
Cc1ccc2occ(CC(=O)Nc3ccc(Cl)c(C(F)(F)F)c3)c2c1 | ? | -78* | -4% | ? | 0%[46.1 µM] | ?
COc1cc(COCC(O)CN2C(C)CCCC2C)cc(OC)c1OC (centres undefined) | nt | 9 | -10% | nt | nt | nt

High-throughput results deposited in PubChem by National Center for Advancing Translational Sciences (NCATS).
